The list is not random: actives were taken first. Their share in the collection is about 8.1%.
KB-V1 MDR tox: kills drug-selected multidrug resistant KB-V1 cells; KB-V1 MDR cells viability, CellTiter-Glo, 72 h; Potency, µM (titrated, usually from 46.1 µM), hits mostly cytotoxic; actives 3.4% (n = 400,000); AID 1347076; further: nearly all actives have a fitted effect of over 60% in size
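Potencies derive from concentration-effect curves fitted to normalized luminescence (CellTiter-Glo) of KB-V1 cells treated for 72 h at 37 degrees C in phenol-red-free DMEM containing 10% FBS.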
SW480 rereplic: inducers of DNA re-replication in SW480 colon cancer cells; SW480 DNA re-replication, Hoechst DNA content imaging, 48 h; actives 1.8% (n = 340,000); Potency, µM (series often up to 46.1 µM), usual class: activators; AID 624297; further: nearly all actives have a fitted effect of over 55% in size
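SW480 cells exposed to compounds for 48 hr at 37 C, 5% CO2, then Hoechst-stained 40 min. Nuclear DNA content imaged by fluorescence scanning (405 nm excitation, 500-530 nm emission); re-replication scored as increased high-intensity nuclei.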
ELG1 repair inh: inhibitors of ELG1-dependent DNA repair in HEK293T cells; HEK293T ELG1-luciferase reporter, luminescence, 16 h; DNA damage induced by 5-fluorouridine; Potency, µM (highest dose often 46.1 µM), usual class: inhibitors; actives 2.3% (n = 330,000); AID 504467; further: nearly all actives have a fitted effect of over 55% in size
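Quantitative HTS, concentration-response format. 2,000 cells/well co-treated with 5-fluorouridine and compound, 16 hr in 5% CO2 at 37 °C; ONE-Glo luminescence read after 30 min.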
KB-3-1 tox: kills parental KB-3-1 adenocarcinoma cells; actives 1.4% (n = 400,000); KB-3-1 viability, CellTiter-Glo ATP luminescence, 72 h; Potency, µM (series often up to 46.1 µM), hits mostly cytotoxic; AID 1347075; further: nearly all actives have a fitted effect of over 60% in size
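KB-3-1 parental drug-naive adenocarcinoma cells in DMEM/10% FBS, incubated 72 h at 37 C with pin-transferred compounds across a concentration series. Viability by CellTiter-Glo luminescence; concentration-response curves fitted after normalization.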
MCF10A rereplic: inducers of DNA re-replication in MCF 10A breast cells; MCF 10A DNA re-replication, Hoechst nuclear intensity, 48 h; Potency, µM (series often up to 46.1 µM), most hits filed as activators; actives 2.9% (n = 350,000); AID 624296; further: nearly all actives have a fitted effect of over 50% in size
A number is an active result; [ ] = remark or other dose. The call rests on the fitted dose curve; in most records, active means well fitted curve in the direction sought with a large enough effect; inconclusive means small, poorly fitted or top-dose-only effect, or another doubt; inactive means no such curve, though single readings can be large; an effect the other way counts as inactive or inconclusive.

Screening CN(CC(=O)NCCc1ccc(S(N)(=O)=O)cc1)Cc1c(F)cccc1Cl returned KB-V1 MDR tox inactive, SW480 rereplic inactive, ELG1 repair inh inactive, KB-3-1 tox inactive and MCF10A rereplic inactive.
Screening CCOc1ccc2[nH]c(=O)c(CN(Cc3nnnn3Cc3ccco3)C3CCCCC3)cc2c1 returned KB-V1 MDR tox inactive, SW480 rereplic inactive, ELG1 repair inh 10.3µM, KB-3-1 tox inactive and MCF10A rereplic inactive.
`CCC(=O)N(c1nnc(SCC(=O)Nc2ccc(N3CCOCC3)cc2)s1)C1CC1` gave KB-V1 MDR tox inactive, SW480 rereplic inactive, ELG1 repair inh inactive, KB-3-1 tox inactive and MCF10A rereplic inactive.
Screening O=C(c1ccccc1)C1OC1C(=O)c1ccccc1 (stereo not given) returned KB-V1 MDR tox inconclusive, SW480 rereplic 14.6µM, KB-3-1 tox inconclusive and MCF10A rereplic 9.2µM.
Screening COc1cc(/C=C/C(=O)N2CCN(C(=O)/C=C/c3cc(OC)c(OC)c(OC)c3)CC2)cc(OC)c1OC returned KB-V1 MDR tox inactive, SW480 rereplic inactive, ELG1 repair inh inactive, KB-3-1 tox inactive and MCF10A rereplic inactive.
For Cc1ccc2nc(NCC(N)=O)nc(-c3ccccc3)c2c1 the results were KB-V1 MDR tox inactive, SW480 rereplic 18µM, ELG1 repair inh inactive, KB-3-1 tox inactive and MCF10A rereplic inconclusive.
`COc1ccc(OC)c2c(C)ccnc12` gave KB-V1 MDR tox inactive and KB-3-1 tox inactive.
`O=C(CSc1cccc[n+]1[O-])CSc1cccc[n+]1[O-]` gave KB-V1 MDR tox inconclusive, SW480 rereplic 6.51µM, ELG1 repair inh inactive, KB-3-1 tox inactive and MCF10A rereplic inactive.
For Cc1ccc(C(=O)Cn2ncsc2=N)cc1 the results were KB-V1 MDR tox inactive, SW480 rereplic inactive, ELG1 repair inh inconclusive, KB-3-1 tox inactive and MCF10A rereplic inactive.
For Cc1ccccc1-n1cc(-c2ccccc2)nc1SCC(=O)Nc1ccc(F)cc1 the results were KB-V1 MDR tox inactive and KB-3-1 tox inactive.
For Cc1sc2ccccc2[n+]1CC(=O)c1ccc(F)cc1 the results were KB-V1 MDR tox inactive and KB-3-1 tox inactive.
`O=C(COc1ccc2ccccc2c1)Nc1ccc(O)c(-c2nc3ccccc3o2)c1` gave KB-V1 MDR tox inconclusive and KB-3-1 tox inactive.
`COc1ccc(CC(=O)Nc2nc(C)cs2)cc1OC` gave KB-V1 MDR tox inactive, SW480 rereplic inactive, ELG1 repair inh 16.4µM, KB-3-1 tox inactive and MCF10A rereplic inactive.
CCN(CC(=O)Nc1c(C(=O)OC)[nH]c2ccc(Cl)cc12)c1ccc2c(c1)OCO2 was read as KB-V1 MDR tox inconclusive, SW480 rereplic inactive, ELG1 repair inh 23.1µM, KB-3-1 tox inactive and MCF10A rereplic inconclusive.
For COc1cc(SC)ccc1C(=O)N(CC(=O)Nc1ccccc1Br)Cc1ccco1 the results were KB-V1 MDR tox inactive, SW480 rereplic inactive, ELG1 repair inh inactive, KB-3-1 tox inactive and MCF10A rereplic inactive.
`CC(=O)c1ccc(N2CCN(C(=O)C3CCN(S(=O)(=O)c4ccc(Br)s4)CC3)CC2)cc1` gave KB-V1 MDR tox inconclusive and KB-3-1 tox inactive.
For O=c1c2cc(N3CCOCC3)ccc2[nH]c(=S)n1CCCN1CCCC1 the results were KB-V1 MDR tox inconclusive, SW480 rereplic inactive, ELG1 repair inh inconclusive, KB-3-1 tox inactive and MCF10A rereplic inactive.
Screening O=C(Cc1cccc2ccccc12)N/N=C/c1ccc(Sc2cccc3cccnc23)o1 returned ELG1 repair inh 16µM.
For O=C(COC(=O)C1Cc2ccccc2CN1C(=O)c1ccccc1Cl)Nc1ccc(N2CCOCC2)cc1 (stereo not given) the results were KB-V1 MDR tox 15µM, SW480 rereplic inactive, ELG1 repair inh inconclusive, KB-3-1 tox inactive and MCF10A rereplic inactive.
For O=C(COc1ccccc1)NCC(c1ccco1)N1CCN(c2ccccc2F)CC1 (stereo not given) the results were KB-V1 MDR tox 14.6µM, SW480 rereplic inconclusive, ELG1 repair inh inactive, KB-3-1 tox inconclusive and MCF10A rereplic inactive.
`COc1cc(NC(=O)Nc2ccc3c(c2)OCO3)cc(OC)c1OC` gave KB-V1 MDR tox inactive, SW480 rereplic inconclusive, ELG1 repair inh inactive, KB-3-1 tox inactive and MCF10A rereplic inactive.
COC(=O)c1[nH]c2ccccc2c1NC(=O)CNC1CCCCC1 was read as KB-V1 MDR tox 18.4µM, SW480 rereplic inactive, ELG1 repair inh inconclusive, KB-3-1 tox inactive and MCF10A rereplic inconclusive.
COc1ccc(Nc2nc3ccccc3nc2NS(=O)(=O)c2ccc(C)cc2)c(OC)c1 was read as KB-V1 MDR tox inactive and KB-3-1 tox inactive.
For CCCCCCNC(=O)O[C@H]1Cn2c(=O)ccc(=O)n2[C@@H]2CN(S(=O)(=O)c3ccc(C)cc3)C[C@]12O the results were KB-V1 MDR tox inactive and KB-3-1 tox 16µM.
For Cc1cc2c(cc1C)C(c1ccccc1F)CC(=O)N2 (stereo not given) the results were KB-V1 MDR tox inconclusive, SW480 rereplic inconclusive, ELG1 repair inh inconclusive, KB-3-1 tox 5.8µM and MCF10A rereplic inactive.
`CC(C)(C)c1ccc(S(=O)(=O)c2cn(CC(=O)Nc3ccccc3)c3ccccc3c2=O)cc1` gave KB-V1 MDR tox inactive and KB-3-1 tox inactive.
`COc1ccc(S(=O)(=O)N2CCCC2CNC(=O)C(=O)NCCc2ccccc2)cc1` (stereo not given) gave KB-V1 MDR tox 4.6µM, SW480 rereplic inconclusive, ELG1 repair inh inconclusive, KB-3-1 tox 8.2µM and MCF10A rereplic inconclusive.
`O=C(NCc1cccs1)c1cc(S(=O)(=O)N2CCOCC2)ccc1N1CCCC1` gave KB-V1 MDR tox inactive, SW480 rereplic inactive, ELG1 repair inh inactive, KB-3-1 tox inactive and MCF10A rereplic inactive.
`O=C(NCCc1ccc(Cl)cc1)C1CCN(S(=O)(=O)c2ccc3[nH]ccc3c2)CC1` gave KB-V1 MDR tox inactive and KB-3-1 tox inactive.
`C/C(=N\N1CCN(Cc2ccc(Cl)cc2)CC1)c1ccc([N+](=O)[O-])cc1` gave KB-V1 MDR tox inactive, SW480 rereplic inactive, ELG1 repair inh 16µM, KB-3-1 tox inconclusive and MCF10A rereplic inactive.
Screening Cc1cc(C(=O)CSc2n[nH]c(N)n2)c(C)n1-c1ccc(F)cc1 returned KB-V1 MDR tox 16µM, SW480 rereplic inactive, ELG1 repair inh inconclusive, KB-3-1 tox inconclusive and MCF10A rereplic inactive.
CCOC(=O)c1[nH]c2ccccc2c1NC(=O)c1ccc(Br)cc1 was read as KB-V1 MDR tox inactive and KB-3-1 tox inactive.

Screens deposited in PubChem by National Center for Advancing Translational Sciences (NCATS).
